Screening data deposited in PubChem by National Center for Advancing Translational Sciences (NCATS).
PLK1 PBD block = inhibitors of human PLK1 polo-box domain binding. P53350. Plk1 PBD binding of FITC phosphopeptide, fluorescence polarization. Potency, µM, for the others: max response, negative = inhibition, usual class: inhibitors. 360,000 tested, 2.8% active. AID 720504; also: series mostly up to about 57 µM; nearly all actives have a fitted effect of over 65% in size
Target sequence (P53350 whole entry, looked up, the tested form may be a part): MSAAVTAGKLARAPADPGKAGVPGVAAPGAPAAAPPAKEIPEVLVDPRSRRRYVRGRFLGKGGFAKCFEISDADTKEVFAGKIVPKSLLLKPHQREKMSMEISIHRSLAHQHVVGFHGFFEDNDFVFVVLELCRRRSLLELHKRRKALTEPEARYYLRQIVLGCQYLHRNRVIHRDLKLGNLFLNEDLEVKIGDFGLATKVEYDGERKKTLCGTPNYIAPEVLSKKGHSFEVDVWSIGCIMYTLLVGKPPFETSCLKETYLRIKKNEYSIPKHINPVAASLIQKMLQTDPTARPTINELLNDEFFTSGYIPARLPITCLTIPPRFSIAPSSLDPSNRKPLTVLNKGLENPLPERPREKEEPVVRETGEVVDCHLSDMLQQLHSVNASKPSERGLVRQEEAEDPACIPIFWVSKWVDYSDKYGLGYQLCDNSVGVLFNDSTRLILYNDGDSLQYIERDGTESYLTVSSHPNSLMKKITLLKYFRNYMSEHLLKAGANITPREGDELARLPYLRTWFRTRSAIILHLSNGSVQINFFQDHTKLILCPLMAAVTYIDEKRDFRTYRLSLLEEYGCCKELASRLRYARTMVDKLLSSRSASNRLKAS
VDR inh = vitamin D3 receptor (human) inhibition; P11473; VDR-SRC2-3 peptide fluorescence polarization, 2 h; Potency, µM, for the others: max response, negative = inhibition, most hits filed as inhibitors; 400,000 tested, 0.93% active; AID 504847
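Reagent solutions, kept cold and dark, are dispensed first; compounds are then pinned in at 23 nl, plates briefly spun, and incubated 2 h at ambient temperature. Inhibition of VDR–SRC2-3 peptide binding is read by fluorescence polarization.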
Sfp PPTase inh = blocks B. subtilis Sfp PPTase activity | Biochemical Sfp PPTase activity, qHTS | Potency, µM, for the others: largest response in the series, negative = inhibition, actives largely listed as inhibitors | 310,000 tested, 3.5% active;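 also: the enzyme is Sfp with the accession as filed and its product quenches rhodamine fluorescence; 0% = enzyme reaction without inhibitor and -100% = no enzyme wells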
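Compounds were incubated with enzyme (final 15 nM) for 15 min at room temperature before substrate addition started the reaction. Fluorescence at 525 nm excitation, 598 nm emission was recorded immediately and after 30 minutes.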
Tau ThT inhib = inhibitors of human tau fibril formation, thioflavin T binding. P10636. recombinant tau K18 P301L, heparin-induced fibrillization, ThT fluorescence. Potency, µM (series often up to 57.4 µM), without a hit: top-dose activity, negative = inhibition, most hits filed as inhibitors. 270,000 tested, 2.1% active. AID 1460; also: nearly all actives have a fitted effect of over 55% in size
Target sequence (P10636 561-689 P618L limits assumed): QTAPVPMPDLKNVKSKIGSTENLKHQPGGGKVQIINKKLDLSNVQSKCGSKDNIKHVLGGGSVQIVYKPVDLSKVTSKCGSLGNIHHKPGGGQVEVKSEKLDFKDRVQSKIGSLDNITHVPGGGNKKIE
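ThT emission at 510 nm, taken 1 hr after adding 30 uM dye, quantifies aggregates formed when 20 uM heparin acts on human tau K18 P301L for 6 hr at 37 C.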
Tau fluor counter = counter-screen for tau fibril formation inhibitors; tau K18 P301L (four-repeat tau fragment) Alexa594 fluorescence, heparin fibrillization; Potency, µM (highest dose often 57.7 µM), inactives show at the highest dose activity change, negative = decrease; 280,000 tested, 0.93% active; also: nearly all actives have a fitted effect of over 55% in size
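Human K18 P301L tau (15 uM unlabeled plus 0.24 uM Alexa 594-labeled, final) in 100 mM sodium acetate pH 7 was mixed with compound and 20 uM heparin and incubated 6 hr at 37 C.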
Tau fibril FP = inhibitors of human tau fibril formation. Potency, µM (doses to about 57.7 µM), without a hit: top-dose activity, negative = inhibition, hits mostly inhibitors. K18 P301L tau heparin fibrillization, Alexa594 FP, 6 h. 280,000 tested, 0.39% active. P10636. AID 1468; also: nearly all actives have a fitted effect of over 55% in size
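Compound effects on tau fibrillization are measured by Alexa 594 fluorescence polarization (ex 555, em 632 nm). K18 P301L tau is used at 15 uM with 0.24 uM labeled tracer, and 20 uM heparin induces aggregation over 6 hr at 37 C.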
* marks the source's active call; other numbers are inactive results; ? = inconclusive; / = not tested or not shown; [ ] = remark or other dose. Most compounds without a hit are left out; they make up all but 6% or so of the library. Calls follow the shape of the dose curve; as a rule, active = well fitted curve in the direction sought with a large enough effect; inconclusive = small, poorly fitted or top-dose-only effect, or another doubt; inactive = no such curve, though single readings can be large; an effect the other way counts as inactive or inconclusive. Unless noted, % is scaled to controls: 0 for no effect and ±100 for the full control effect; potency is read from the fitted curve at half-maximal effect.

SMILES | PLK1 PBD block | VDR inh | Sfp PPTase inh | Tau ThT inhib | Tau fluor counter | Tau fibril FP
COc1ccccc1OCC(=O)N1CCN(S(=O)(=O)c2ccc(Cl)cc2)CC1 | 4% | -16% | / | / | / | /
CCC1=C2CC[C@H]3C(=O)N(CC)C(=O)[C@H]3[C@H]2[C@@]2(Cc3ccccc3)C(=O)N(CCOC)C(=O)N2C1=O | / | / | 15% | -5% | -8% | -2%
COc1ccc(NC(=S)N(CCN(C)C)C(C)c2ccco2)cc1Cl (stereo not drawn) | 24µM* | -22% | -11% | -7% | -19% | 11%
N/N=C(/Cc1nc2ccccc2[nH]1)c1ccc([N+](=O)[O-])cc1 | -11% | ? | -24% | 5µM* | -30% | -3%
CN(C)S(=O)(=O)c1ccc(=S)[nH]c1 | 24µM* | -8% | ? | -6% | 4% | -2%
COc1ccc(OC)c(-n2c(-c3cc(-c4ccco4)[nH]n3)n[nH]c2=S)c1 | -6% | 1% | 17% | 1% | 10%[2.34 µM] | 3%
Cc1cccc(C(=O)Nc2cccc(OC(=O)c3cccc(C)c3)c2)c1 | -3% | 5% | 14% | -11% | ? | ?
Cc1noc(/C=C/c2ccco2)c1S(=O)(=O)N1CCC(C(=O)NCc2ccco2)CC1 | -2% | -5% | 19% | ? | -19% | -7%
O=C(Cn1nnc(-c2ccccc2)n1)N/N=C/c1cccc([N+](=O)[O-])c1O | -15% | -11% | 4% | 10µM* | -2% | 11%
Cc1ccc(NC(=O)CSc2nnc(NC3CC3)s2)cc1S(=O)(=O)N1CCOCC1 | 1% | / | / | / | / | /
Cc1ccc2c(c1)c1c(n2C)-c2[nH]ncc2CC1 | 6% | 24% | 12% | ? | 18µM*[quencher] | 5%
CCCCCc1ccc(OCCCC[n+]2cccc(C)c2)c(CCCCC)c1 | -12% | -4% | -8% | ? | 6%[2.34 µM] | 1%
COc1ccc(-c2n[nH]c(C)c2-c2ccc(Cl)cc2)c(O)c1 | 2% | 2% | -19% | ? | 20µM*[quencher] | -10%
CCOc1cc(CNc2ccc(O)cc2)ccc1OCc1ccc(Cl)cc1 | / | ? | / | 16µM* | 14µM*[quencher] | -8%
Cc1ccc(O)c(C2=NCCNC(C(F)(F)F)=C2)c1 | 1% | -3% | 7% | -21% | -12% | 2%
c1ccc(CSc2nc3ccccc3[nH]2)cc1 | 2% | 19% | 6% | / | -11% | -1%
CC(=O)NNC(=S)NC(=O)c1ccccc1 | -7% | 5% | 18µM* | -5% | 3% | -1%
CCNc1ccccc(C(=O)/C=C/c2ccc3c(c2)OCO3)c1=O | 24µM* | ? | 45µM* | 14µM* | ? | ?
CN1CCN(c2ncnc3c2ncn3[C@H]2CN(Cc3ccc(C(=O)O)cc3)C[C@@H](CO)O2)CC1 | 4% | / | / | / | / | /
c1ccc(-c2csc(CN3CCCCC3)n2)cc1 | 4% | -13% | / | / | / | /
Cc1ccn2cc(CCNC(=O)COc3ccccc3)nc2c1 | 12µM* | ? | 16% | -1% | 0% | 9%
CCn1c2ccccc2c2n[nH]c(=S)nc21 | ? | -1% | 50µM* | / | / | /
CCOC(=O)[C@]12CCCC=C1N(Cc1ccc3c(c1)OCO3)C(=O)[C@H](CC(=O)N1CCCC1)C2 | 1% | / | / | / | / | /
O=C(Nc1ccc(F)cc1)C1CCN(c2nc3ccccc3n3cccc23)CC1 | / | -6% | / | -10% | ? | -3%
N=c1c2c(ncn1Cc1ccco1)Oc1c(ccc3ccccc13)C2c1ccccc1 (stereo not drawn) | -2% | 15% | 50µM* | -21% | -15% | -2%
SMILES | PLK1 PBD block | VDR inh | Sfp PPTase inh | Tau ThT inhib | Tau fluor counter | Tau fibril FP
Cc1ccc2c(c1)CCCN2S(=O)(=O)c1cccc(C(=O)Nc2ccccc2C(=O)O)c1 | 19µM* | / | / | / | / | /
O=C(NC1CCN(Cc2ccccc2)CC1)C12CC3CC(CC(C3)C1)C2 | -2% | -15% | 4% | -4% | -6% | -8%
CCOc1ccc(NC(=O)COc2ccccc2)c([N+](=O)[O-])c1 | 24µM* | ? | 7% | ? | -30% | -3%
COc1cc(NC(=O)C2CCN(S(=O)(=O)c3ccc(N4CCCC4=O)cc3)CC2)cc(OC)c1 | 30µM* | -25% | 15% | / | / | /
Cc1ccc(C(=O)CC(C(=O)O)c2cn(CCC#N)c3ccccc23)cc1 (stereo not drawn) | 27µM* | -23% | 5% | -12% | -4% | 3%
CC(C)=NNc1nc(-c2ccccc2)c(C)s1 | 21µM* | -16% | 56µM* | ? | ? | 8%
C=CCn1c(SCc2ccccc2)nc2scc(-c3ccc(C)o3)c2c1=O | -9% | 5% | 28µM* | -12% | -11% | 0%
N#CC1=C(N)C(C#N)(C#N)C(c2cccnc2)C2CCCC=C12 (stereo not drawn) | / | / | 18µM* | ? | -7% | ?
Cc1ccc2nc(SC(Cc3cc(Cl)ccc3Cl)C(=O)O)[nH]c2c1 (stereo not drawn) | / | -1% | / | 1% | -3% | 3%
COc1cc(C2C(C#N)=C(SC)NC3=C2C(=O)CCC3)ccc1O (stereo not drawn) | 1% | 0% | 10% | -6% | -7% | -2%
O=C(O)CNC(=O)CC1S/C(=N/N=C2\CSC(=O)N2)NC1=O (stereo not drawn) | -9% | 5% | 4µM* | ? | -12% | ?
N#Cc1c(-c2ccccc2)cc(-c2ccccc2)nc1SCC(O)CS(=O)(=O)Cc1ccc(Cl)cc1 (stereo not drawn) | / | 28µM* | / | 14µM* | ? | 14µM*
O=C(c1cccc(F)c1)N1CCC2(CCN(Cc3ccccc3)CC2)CC1 | / | 4% | 23% | / | / | /
O=c1c(C/C=C/c2ccccc2)c(O)ccn1CCc1c[nH]c2ccccc12 | 8% | 28% | 25% | -16% | 18µM*[quencher] | -5%
CC(C)c1cc(=O)n2[nH]c(N)nc2n1 | -21% | 4% | 79µM* | -6% | 7% | 5%
CC(=O)N1CCN(C(=S)Nc2ccc(SC(F)F)cc2)CC1 | 21µM* | -6% | 16% | -1% | -1% | -8%
Cc1ccc(C)c(CN2C(=O)c3ccccc3S(=O)(=O)c3ccc(C(=O)N4CCN(c5ccccc5F)CC4)cc32)c1 | / | -17% | / | -4% | -15% | -9%
CC(=O)Oc1ccc(C(=O)Nc2cccc(C(=O)c3ccc(C)c(C)c3)c2)cc1 | 0% | 4% | 17% | -5% | ? | ?
CCC1Sc2ccc(S(=O)(=O)CCC(=O)NCc3ccco3)cc2NC1=O (stereo not drawn) | -12% | -11% | 6% | / | / | /
CSCCOC(=O)C1=C(C)NC(=O)NC1c1ccc2c(c1)OCO2 (stereo not drawn) | 3% | -8% | 11% | / | / | /
NC(=O)c1ncn([C@@H]2O[C@H](CNC(=O)[C@H](N)CSCc3ccccc3)[C@@H](O)[C@H]2O)n1 | -6% | -16% | / | / | / | /
